Laboratory results as given in PubChem BioAssay (NCATS).
Results filed as inconclusive are left out. Calls of active or inactive are those of the source. Calls come from the whole dose curve; as a rule, active = well fitted curve in the direction sought with a large enough effect; inconclusive = small, poorly fitted or top-dose-only effect, or another doubt; inactive = no such curve, though single readings can be large; an effect the other way counts as inactive or inconclusive. Peptide text beside a SMILES is read from it. * marks the point of attachment. Octanoyl = CCCCCCCC(=O)*

How the values were obtained:
[1] = UWB1.289 Cancer Cell Toxicity qHTS against the NCATS CANVASS Library (AID 1347347); note: nearly all actives have a fitted effect of over 60% in size
Outline: (§1)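 Viability was assessed by adding CellTiter-Glo reagent to treated cultures and reading luminescence after 15min at room temperature. Treatment lasted 72 h at 37 degrees C/5% CO2, using an 11-point series on 1000 cells/well.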

[2] = SW1088 Cancer Cell Toxicity qHTS against the NCATS CANVASS Library (AID 1347350); note: nearly all actives have a fitted effect of over 75% in size
Outline: as §1

[3] = U-118MG Cancer Cell Toxicity qHTS against the NCATS CANVASS Library (AID 1347351)
Outline: as §1

[4] = UWB1.289-WTBRCA1 Cancer Cell Toxicity qHTS against the NCATS CANVASS Library (AID 1347354)
Outline: (§2)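 Cells at 1000/well were given compound 4 h after plating in an 11-point series. Viability was read by CellTiter-Glo luminescence after 72 h at 37 degrees C.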

[5] = HEK-293 Cancer Cell Toxicity qHTS against the NCATS CANVASS Library (AID 1347355); note: series mostly up to about 46 µM; nearly all actives have a fitted effect of over 65% in size
Outline: as §2

[6] = system: NAD(P)H diaphorase (Clostridium kluyveri); assay: Diaphorse counterscreen qHTS: Assay Interference Panel against the NCATS CANVASS Library (AID 1347362)
Outline: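 Clostridium kluyveri diaphorase in PBS with 0.01% Tween-20 was preincubated 15 min at room temperature in the dark with compounds (11-point series). Resorufin fluorescence (ex 525/20, em 598/25) was read 5 min after adding resazurin/NADH.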

[7] = KB-8-5-11 Cancer Cell Toxicity qHTS against the NCATS CANVASS Library (AID 1347364); note: nearly all actives have a fitted effect of over 75% in size
Outline: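 KB-8-5-11 cells, 500/well in DMEM + 10% FBS, given compounds in an 11-point series. Incubated 72 h at 37 °C. Viability by CellTiter-Glo luminescence. Confirmation also run with 1 uM tariquidar.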

[8] = qHTS for ATAD5 Antagonist screened against the NCATS CANVASS Library (AID 1347370);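 note: HEK293T cells carrying an ATAD5 luciferase reporter co-treated with 10 µM 5-fluorouridine; series mostly up to about 46 µM; nearly all actives have a fitted effect of over 65% in size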
Outline: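 HEK293T cells with stably integrated ATAD5-luciferase reporter, 2000/well, 5 h attachment; compounds plus 10 µM 5-fluorouridine, 16 h at 37 °C. Luciferase luminescence read, with CellTiter-Fluor viability read first.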

[9] = molecular target: Nuclear receptor subfamily 1 group I member 3 (Homo sapiens) (UniProt Q14994); assay: qHTS for Constitutive Androstane Receptor (CAR) Antagonist screened against the NCATS CANVASS Library (AID 1347372);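 note: cells stimulated with 50 nM CITCO agonist so inhibition reflects antagonism; series mostly up to about 46 µM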
Outline: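 HepG2 cells stably carrying hCAR and a CYP2B6-2.2kb luciferase reporter were exposed to compounds plus 50 nM CITCO for 24hr at 37C. CAR activity was read by ONE-Glo luminescence, with viability measured first by CellTiter-Fluor.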

[10] = molecular target: Nuclear receptor subfamily 1 group I member 3 (Homo sapiens) (UniProt Q14994); assay: qHTS for Constitutive Androstane Receptor (CAR) Agonist screened against the NCATS CANVASS Library (AID 1347373);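 note: every well also contained 1.5 µM PK11195 alongside the test compound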
Outline: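 HepG2 cells stably carrying hCAR and a CYP2B6-2.2kb luciferase reporter, treated 24hr at 37C with compounds plus 1.5uM PK11195; activation by ONE-Glo luminescence, viability by CellTiter-Fluor.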

[11] = qHTS for Hypoxia signaling pathway (HIF-1) agonists against the NCATS CANVASS Library (AID 1347375)
Outline: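 HRE-bla ME-180 cells (0.5% dialyzed FBS) were pre-incubated 5 hrs at 37C, then exposed to compounds in an 11-point series for 17 hrs. Read-out was CCF4-AM beta-lactamase FRET (460/530 nm emissions), with CellTiter-Glo viability in the same wells.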

[12] = 10-beta competent E. coli microbial cell viability qHTS against the NCATS CANVASS Library (AID 1347376); note: series mostly up to about 46 µM
Outline: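 10-beta competent E. coli (0.2 OD) were exposed overnight at 37C to compounds in an 11-point series. Viability was read as ATP-dependent BacTiter-Glo luminescence after 20 min at room temperature.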

[13] = DH5-alpha competent E. coli microbial cell viability qHTS against the NCATS CANVASS Library (AID 1347377); settings: outcome: dose series up to 46.1 µM unless noted
Outline: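 DH5-alpha E. coli suspension was exposed to an 11-point compound series overnight at 37 °C. Viable cells quantified by ATP luminescence (BacTiter-Glo) after 20 min at room temperature.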

[14] = Cytotoxicity qHTS for assessment of Hepg2 cells membrane integrity screened against the NCATS CANVASS Library (AID 1347387)
Outline: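 HepG2 cells (2000/well) attached overnight, then exposed 5 hr at 37C to compounds in an 11-point series (0.59 nM - 46 uM final). LDH release from damaged membranes read fluorometrically (CytoTox-ONE; 560/590 nm) after 10 min at room temperature.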

[15] = qHTS for Activators of p53 Stress Response Pathway screened against the NCATS CANVASS Library (AID 1347388)
Outline: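 p53RE-bla HCT-116 cells (4000/well) were plated 5 h at 37C, exposed to compounds for 16 h at 37C over an 11-point concentration series, then loaded with CCF4 for 2 h at room temperature; 460/530 nm emission ratio read.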

[16] = qHTS assay for small molecule disruptors of mitochondrial membrane potential screened against the NCATS CANVASS Library (AID 1347389); note: series mostly up to about 46 µM; nearly all actives have a fitted effect of over 60% in size
Outline: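 HepG2 cells (2,000/well) plated overnight, then exposed to compounds in 11-point qHTS series for 1 h at 37C before 30 min Mito-MPS dye; depolarization read as fall in red aggregate (590 nm) to green monomer (535 nm) fluorescence.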

[17] = qHTS for activators of dead-cell proteases activity screened against the NCATS CANVASS Library (AID 1347392);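 note: luminescence from protease leaking out of membrane-damaged cells cleaving impermeant substrate; rising signal means more cytotoxicity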
Outline: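 HepG2 cells (2000/well) attached 18 h at 37C, then exposed 5 h to compounds (11-point qHTS). Dead-cell protease activity read as luminescence from cell-impermeant AAF-aminoluciferin substrate after 15 min at room temperature.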

[18] = Vero-766 cells viability qHTS against the NCATS CANVASS Library: Counterscreen for Zika virus inhibition assay (AID 1347394); note: series mostly up to about 46 µM; nearly all actives have a fitted effect of over 60% in size
Outline: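 CellTiter-Glo luminescence, lower signal indicating cytotoxicity. Vero 766 cells without Zika virus, 1000 cells/well, plated overnight, then treated 72 h at 37C across an 11-point series.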

[19] = qHTS for inhibitors of Wild type Zika virus screened against the NCATS CANVASS Library (AID 1347396);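 note: ATP luminescence of surviving cells so rescue from viral cell killing; series mostly up to about 46 µM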
Outline: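 Luminescent CellTiter Glo read-out of virus-induced cytotoxicity, 72 h post-infection, in Vero 766 cells. Compounds were tested at 11 concentrations; uninfected, vehicle-treated wells defined 100% inhibition.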

[20] = Viability qHTS for inhibitors of the SERCaMP assay screened against the NCATS CANVASS Library (AID 1347400); note: series mostly up to about 92 µM; nearly all actives have a fitted effect of over 70% in size
Outline: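 SH-SY5Y-GLuc SERCaMP MJH297-derived cells, 1000/well, plated 4 h, then exposed to compounds in an 11-point qHTS series for 48 h at 37C. Viability read as CellTiter-Glo luminescence.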

Measured: Potency

Sequence of Nuclear receptor subfamily 1 group I member 3 (Homo sapiens) (Q14994 whole entry, looked up): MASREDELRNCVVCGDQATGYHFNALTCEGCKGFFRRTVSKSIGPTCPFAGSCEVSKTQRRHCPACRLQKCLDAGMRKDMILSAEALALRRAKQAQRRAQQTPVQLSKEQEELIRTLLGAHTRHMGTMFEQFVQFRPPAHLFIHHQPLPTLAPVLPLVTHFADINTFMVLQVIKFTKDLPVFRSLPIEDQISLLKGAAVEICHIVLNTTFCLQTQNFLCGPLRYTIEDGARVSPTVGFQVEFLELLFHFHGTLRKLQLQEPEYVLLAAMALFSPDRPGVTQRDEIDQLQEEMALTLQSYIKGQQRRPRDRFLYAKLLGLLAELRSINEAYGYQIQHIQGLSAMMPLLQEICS

COc1cc(/C=C2/C(=O)N(c3ccc(O)cc3C(=O)O)[C@H](c3ccc(O)c(OC)c3)C2C(=O)Nc2ccc(O)cc2C(=O)O)ccc1O (some centres undefined)
inactive: [1] | [2] | [3] | [4] | [5] | [6] | [7] | [8] | [9] | [10] | [11] | [12] | [13] | [14] | [15] | [16] | [17] | [18] | [19] | [20]

CCC1=C2CCCN3C(=O)O[C@H]([C@H]1OC(C)=O)[C@H]23
inactive: [1] | [2] | [3] | [4] | [5] | [6] | [7] | [8] | [9] | [10] | [11] | [12] | [13] | [14] | [15] | [16] | [17] | [18] | [19] | [20]

CC1=CC[C@@]2(C[C@@H]1O)[C@@H](C(=O)O)CC[C@H]2C(C)C
inactive: [1] | [2] | [3] | [4] | [5] | [6] | [7] | [8] | [9] | [10] | [11] | [12] | [13] | [14] | [15] | [16] | [17] | [18] | [19] | [20]

O=C1c2c(O)cc(O)cc2O[C@@H](c2ccc(O)cc2)[C@@H]1c1c(O)cc(O)c2c(=O)cc(-c3ccc(O)c(O)c3)oc12
inactive: [1] | [2] | [3] | [4] | [5] | [6] | [7] | [8] | [9] | [10] | [11] | [14] | [17] | [18] | [19] | [20]

O=C(O)[C@@]12CO[C@@]3(O)C4CCN(CC[C@H]31)[C@H]4c1c2[nH]c2ccccc12
inactive: [1] | [2] | [3] | [4] | [5] | [6] | [7] | [8] | [9] | [10] | [11] | [12] | [13] | [14] | [15] | [16] | [17] | [18] | [19] | [20]

C1=C2CCCN[C@@H]2[C@@H]2CCN3CCCC[C@@H]3[C@H](C1)C2
inactive: [1] | [2] | [3] | [4] | [5] | [6] | [7] | [8] | [9] | [10] | [11] | [12] | [13] | [14] | [15] | [16] | [17] | [18] | [19] | [20]

C[C@@H]1C(=O)[C@]23CC[C@H]1C[C@]21O[C@H]2C(C)(C)C=CC(=O)[C@@]23COC1=O
inactive: [1] | [2] | [3] | [4] | [5] | [6] | [7] | [8] | [9] | [11] | [12] | [13] | [14] | [15] | [16] | [17] | [18] | [19] | [20]

CC1(C)CCC[C@]2(C)[C@@H]1CC[C@@]13C[C@@H](CC[C@H]12)C(C)(O)C3 (some centres undefined)
inactive: [1] | [2] | [3] | [4] | [5] | [6] | [7] | [8] | [9] | [10] | [11] | [12] | [13] | [14] | [15] | [16] | [17] | [18] | [19] | [20]

C[C@H]1C[C@@H]([C@@H]2CC[C@]34O[C@H](CC[C@@]35C[C@H](C)C(=O)O5)CN24)OC1=O
inactive: [1] | [2] | [3] | [4] | [5] | [6] | [7] | [8] | [9] | [10] | [11] | [12] | [13] | [14] | [15] | [16] | [17] | [18] | [19] | [20]

C[C@@H](CCC[C@]1(C)C(=O)C=C[C@]23C[C@H]4C[C@H](O[C@@]4(C)C2)C31)C(=O)N[C@@H](CO)C(=O)O (some centres undefined)
inactive: [1] | [2] | [3] | [4] | [5] | [6] | [7] | [8] | [9] | [10] | [11] | [12] | [13] | [14] | [15] | [16] | [17] | [18] | [19] | [20]

C/C1=C\CC(=O)/C=C/C=C\c2csc(n2)[C@@H](C)NC(=O)C[C@@](S)([C@@H](C)C(=O)O)CC1
inactive: [1] | [2] | [3] | [4] | [5] | [7] | [8] | [9] | [10] | [11] | [12] | [13] | [14] | [15] | [16] | [17] | [18] | [19] | [20]

CC1C(=O)C23CCC1C[C@@]21O[C@H]2C(C)(C)C=CC(=O)[C@@]23COC1=O (some centres undefined)
inactive: [1] | [2] | [3] | [4] | [5] | [6] | [7] | [8] | [9] | [10] | [11] | [12] | [13] | [14] | [15] | [16] | [17] | [18] | [19] | [20]

CCCCCCCC(=O)N[C@@H](CC(C)C)C(=O)N[C@H](C=O)CCC(=O)O (Octanoyl-Leu-Glu-aldehyde)
inactive: [1] | [2] | [3] | [4] | [5] | [6] | [7] | [8] | [9] | [10] | [11] | [12] | [13] | [14] | [15] | [16] | [17] | [18] | [19] | [20]

O=c1cc(-c2ccc(O)cc2)oc2c([C@@H]3OC(CO)[C@H](O)[C@@H](O)[C@H]3O)c(O)cc(O)c12 (some centres undefined)
inactive: [1] | [2] | [3] | [4] | [5] | [6] | [7] | [8] | [9] | [10] | [11] | [12] | [13] | [14] | [15] | [16] | [17] | [18] | [19] | [20]

COc1cc(/C=C/C(=O)O)ccc1O
inactive: [1] | [2] | [3] | [4] | [5] | [6] | [7] | [8] | [9] | [10] | [11] | [12] | [13] | [14] | [15] | [16] | [17] | [18] | [19] | [20]

C/C=C/c1cc(OC)c2c(c1)[C@@H](C)[C@H](c1ccc(O)c(OC)c1)O2
inactive: [1] | [2] | [3] | [4] | [5] | [6] | [7] | [8] | [9] | [10] | [11] | [12] | [13] | [14] | [15] | [16] | [17] | [18] | [19] | [20]

C=C[C@]1(C)CC[C@@H]([C@H](C)C(=O)/C=C/C(C)C)O1
inactive: [1] | [2] | [3] | [4] | [5] | [6] | [7] | [8] | [9] | [10] | [11] | [12] | [13] | [14] | [15] | [16] | [17] | [18] | [19] | [20]
